Test results reported in PubChem BioAssay (NCI).
The panel holds about 83,000 compounds, 20% with a hit somewhere; the sample as a whole holds those more often.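 Treatment: one concentration, 48 hours, 96-well format. Scoring: percent growth, with anything below 10 considered active.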 A number with no mark means an inactive call. Active and inactive are the calls of the source.

What was measured:
Experiment in all cases: NCI-60 one-dose screen, 48 h (100 = growth as untreated, 0 = no growth, -100 = all killed)
[1] = test system: SK-MEL-2 melanoma; conditions: 10 µM unless noted
[2] = test system: EKVX NSCLC; conditions: 10 µM unless noted
[3] = test system: SN12C renal; conditions: 10 µM unless noted
[4] = test system: UO-31 renal; conditions: 10 µM unless noted
[5] = test system: ACHN renal; conditions: 10 µM unless noted
[6] = test system: A498 renal; conditions: 10 µM unless noted
[7] = test system: CCRF-CEM leukemia; conditions: 10 µM unless noted
[8] = test system: MOLT-4 leukemia; conditions: 10 µM unless noted
[9] = test system: SR leukemia; conditions: 10 µM unless noted
[10] = test system: RPMI-8226 leukemia; conditions: 10 µM unless noted
[11] = test system: OVCAR-8 ovarian; conditions: 10 µM unless noted
[12] = test system: OVCAR-5 ovarian; conditions: 10 µM unless noted
[13] = test system: OVCAR-4 ovarian; conditions: 10 µM unless noted
[14] = test system: SK-OV-3 ovarian; conditions: 10 µM unless noted
[15] = test system: IGROV1 ovarian; conditions: 10 µM unless noted
[16] = test system: OVCAR-3 ovarian; conditions: 10 µM unless noted
[17] = test system: HS 578T breast; conditions: 10 µM unless noted
[18] = test system: NCI/ADR-RES ovarian; conditions: 10 µM unless noted
[19] = test system: CAKI-1 renal; conditions: 10 µM

| SMILES | growth [1] | growth [2] | growth [3] | growth [4] | growth [5] | growth [6] | growth [7] | growth [8] | growth [9] | growth [10] | growth [11] | growth [12] | growth [13] | growth [14] | growth [15] | growth [16] | growth [17] | growth [18] | growth [19] |
| --- | --- | --- | --- | --- | --- | --- | --- | --- | --- | --- | --- | --- | --- | --- | --- | --- | --- | --- | --- |
| CCCC(=O)Oc1ccc(/C(=C(\C)c2ccc(OC)cc2)c2ccc(OCCN3CCCCC3)cc2)cc1 | 80.9% | 89.1% | 84.8% | 65.2% | 91.8% | 80.7% | 83.3% | 72.5% | -14.9% (active) | 56.9% | 90.4% | 86.4% | 75% | 79.9% | 89.9% | 89.4% | 84.3% | 75.6% | – |
| Cc1cc(NC(=O)c2cccc(C(F)(F)F)c2)ccc1-n1ccc2c(NC(=O)c3ccccc3)nccc21 | 101% | 94.1% | 94% | 78.5% | 106% | 112% | 88.3% | 87.8% | 96.3% | 73.3% | 98.2% | 98.3% | 96.7% | 108% | 92.7% | 95.7% | – | 102% | 93.1% |
| O=C(NCCNc1nccc(-c2c(-c3cccc(O)c3)nc3sccn23)n1)c1cc(N2CCOCC2)cc(C(F)(F)F)c1 | 64.5% | 88.6% | 89.8% | 87.5% | 79.4% | 92.8% | 52.9% | 68.6% | 97.3% | 67% | 78.1% | 101% | 133% | 94% | 80.4% | 107% | – | 103% | 82.5% |
| O=C(Nc1ccc(-n2cc(-c3ccncc3)c(-c3ccc(O)c(Cl)c3)n2)cc1)Nc1cccc(Cl)c1Cl | 66.8% | 44.9% | 83.1% | 57.2% | 47.8% | 68.7% | 38.2% | 39.1% | 74% | 12.7% | 62% | 101% | 78.7% | 81.7% | 77.9% | 55.3% | – | 66.7% | 67.3% |
| COc1cc(C(=O)C[n+]2ccccc2)ccc1OC(C)=O | 102% | 100% | 98.1% | 104% | 105% | 78.9% | 95.9% | 98.2% | – | 97.9% | 102% | 105% | 96.8% | 97.5% | – | 106% | 95.1% | 111% | 99.3% |
| COc1ccc(-c2nnc(NC(=O)CN3CCN(c4cc5c(cc4F)c(=O)c(C(=O)O)cn5C4CC4)CC3)s2)cc1OC | 102% | 108% | 95.5% | 89.4% | 109% | 80.5% | 98.9% | 93% | 102% | 102% | 98.4% | 106% | 104% | 98.6% | 104% | 106% | 91.5% | 103% | – |
| CCCCCCCCCCCCCCCC(=O)NS(=O)(=O)OC[C@H]1O[C@@H](n2cnc3c(N)ncnc32)[C@H](O)[C@@H]1O | -24.7% (active) | -8.18% (active) | -12.9% (active) | -69.8% (active) | -18.6% (active) | -95.6% (active) | 5.11% (active) | -4.18% (active) | – | 22.8% | -10.9% (active) | -45.3% (active) | -48.4% (active) | -18.5% (active) | -52.2% (active) | -75.1% (active) | -14.6% (active) | -20.5% (active) | -61.4% (active) |
| COC1=C(OC)C(=O)C=CC1=O | 112% | 121% | 103% | 89.1% | 103% | 120% | 46% | 12.6% | 38.1% | 91.4% | 110% | 116% | 102% | 114% | 96.5% | 83.6% | – | 109% | 115% |
| CCOC(=O)n1cnc2c(Cl)ncnc21 | 154% | 106% | 119% | 97% | 108% | 86% | 109% | 106% | 110% | 116% | 65% | – | 107% | 94.2% | – | 112% | 138% | 246% | 89.8% |
| O=C(NCCNc1nccc(-c2c(-c3cccc(O)c3)nc3sccn23)n1)Nc1cc(C(F)(F)F)cc(C(F)(F)F)c1 | 110% | 52.2% | 82.8% | 73.1% | 65.9% | 86% | – | 60.2% | 65.3% | 45.7% | 52.8% | 96.5% | 121% | 89.3% | 65.2% | 82.2% | – | 87.8% | 72.3% |
| Oc1ccccc1/C=N/c1ccccn1 | 97.8% | 112% | 116% | 92.1% | 106% | 89.5% | 116% | 102% | 104% | 78% | 95% | – | 106% | 99.6% | – | 111% | 143% | -97.1% (active) | 104% |
| O=C(Nc1ccc(-n2cc(-c3ccncc3)c(-c3ccc(O)c(Cl)c3)n2)cc1)c1ccc(Cl)c(C(F)(F)F)c1 | -0.332% (active) | 31.8% | 45.2% | 18.4% | 17.4% | 77.7% | 16.2% | 16.8% | 8.48% (active) | -26.9% (active) | 17.8% | 61.6% | 62.6% | 56% | 52.9% | 4.18% (active) | – | 18.5% | 20.5% |
| O=C(Nc1ccc(-n2ccc3c(NC(=O)c4ccccc4)nccc32)cc1)c1ccc(Cl)c(C(F)(F)F)c1 | 53.4% | 72.8% | 47.9% | 36.6% | 37.1% | 63.6% | -9.57% (active) | 8.54% (active) | -28.7% (active) | -17.3% (active) | 23% | 62.9% | 88.5% | 53.9% | 36% | 22.9% | – | 22.9% | 26.3% |
| COc1cccc(-c2nc3sccn3c2-c2ccnc(NCCNC(=O)c3ccccc3)n2)c1 | 73.3% | 106% | 84.3% | 53.8% | 65.8% | 66.3% | 52.5% | 53.4% | 79.8% | 41.6% | 62.5% | 99.1% | 109% | 88.5% | 69.2% | 89.1% | – | 70.5% | – |
| CN(C)CCS(=O)(=O)Nc1cc(-c2ccc3ncnc(Nc4ccc(F)c(Cl)c4)c3c2)cnc1Cl | -53.4% (active) | -9.17% (active) | 22.6% | -61.2% (active) | 20.2% | -78% (active) | 0.907% (active) | -36.7% (active) | -29.1% (active) | -39.9% (active) | 13.7% | -22.4% (active) | 19.3% | -42.7% (active) | -23.7% (active) | -87% (active) | -7.53% (active) | 14.9% | – |
| O=c1c2ccccc2sc2c(NCCN3CCOCC3)nc3ccccc3c12 | 102% | 70.9% | 59.4% | 47.6% | 43.5% | 43.7% | 36.3% | 37% | 3.91% (active) | 40.3% | 58.8% | 84.9% | 65.6% | 50.8% | 66.2% | 79.2% | 52.7% | 63.5% | – |
| Cc1ccc2nc(-c3ccc(-n4on4-c4ccc(/C=C/c5ccc(-n6on6-c6ccc(-c7nc8ccc(C)cc8s7)cc6)cc5S(=O)(=O)O)c(S(=O)(=O)O)c4)cc3)sc2c1 | 112% | 112% | 105% | 90.4% | 105% | 112% | 100% | 93.9% | 113% | 102% | 116% | 105% | 118% | 113% | 101% | 107% | 116% | 109% | – |
